# SMN2 splice enh = SMN2 splice variant enhancement. 2.8% of 210,000 active. Potency, µM (doses to about 46.1 µM), for inactives: at the highest dose activity change, positive = activation, most hits filed as activators. AID 1458. HEK293 SMN2-luciferase splicing reporter, luminescence, 30-36 h; also: % of control where 0% means no effect; nearly all actives have a fitted effect of over 55% in size
#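 HEK293 cells carry an SMN2 […]–luciferase reporter in which exon 7 inclusion puts luciferase in frame. Cells were plated 10-12 h before compound addition, then incubated 30-36 h at 37C. ONE-Glo luminescence was read; sodium butyrate at 4.5 mM final served as control.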
# Rab9 promoter act = activators of Rab9 promoter; Huh7 Rab9 promoter-luciferase reporter, luminescence, 24 h; Potency, µM (top dose mostly 9.22 µM), for the others: top-dose activation, negative = inhibition, actives largely listed as activators; 2.8% of 320,000 active; also: % of control where 0% means no effect; nearly all actives have a fitted effect of over 60% in size
#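 Huh7 cells stably carrying Rab9 promoter–luciferase reporter, plated 1500 cells/well, compound added after 2 h and incubated 24 h at 37 °C; luciferase luminescence then read after 10 min with detection reagent.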
# ELG1 genotoxic = inducers of genotoxicity in HEK293T ELG1-luciferase cells. Potency, µM (highest dose often 46 µM), for inactives: at the highest dose activity change, positive = activation, hits mostly activators. HEK293T ELG1-luciferase reporter, luminescence, 16 h. 1.3% of 330,000 active. AID 504466; also: % of control where 0% means no effect; nearly all actives have a fitted effect of over 60% in size
#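 ELG1-luciferase HEK293T cells, 2,000/well; compound pinned in; 16 hr, 37 °C, 5% CO2; ONE-Glo, 30 min RT; luminescence on CCD imager.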
# FLuc modulator = inhibits or activates purified firefly luciferase, miR-21 counter-screen; 6.9% of 360,000 active; AID 588342; Potency, µM (series often up to 57.5 µM), without a hit: at the highest dose activity change, negative = inhibition, hits mostly inhibitors; purified FLuc, Km substrates, luminescence inhibition; P08659;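 also: plate controls were vehicle for no effect and reference inhibitor for full effect; nearly all actives have a fitted effect of over 55% in size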
# Target sequence (P08659 whole entry, looked up): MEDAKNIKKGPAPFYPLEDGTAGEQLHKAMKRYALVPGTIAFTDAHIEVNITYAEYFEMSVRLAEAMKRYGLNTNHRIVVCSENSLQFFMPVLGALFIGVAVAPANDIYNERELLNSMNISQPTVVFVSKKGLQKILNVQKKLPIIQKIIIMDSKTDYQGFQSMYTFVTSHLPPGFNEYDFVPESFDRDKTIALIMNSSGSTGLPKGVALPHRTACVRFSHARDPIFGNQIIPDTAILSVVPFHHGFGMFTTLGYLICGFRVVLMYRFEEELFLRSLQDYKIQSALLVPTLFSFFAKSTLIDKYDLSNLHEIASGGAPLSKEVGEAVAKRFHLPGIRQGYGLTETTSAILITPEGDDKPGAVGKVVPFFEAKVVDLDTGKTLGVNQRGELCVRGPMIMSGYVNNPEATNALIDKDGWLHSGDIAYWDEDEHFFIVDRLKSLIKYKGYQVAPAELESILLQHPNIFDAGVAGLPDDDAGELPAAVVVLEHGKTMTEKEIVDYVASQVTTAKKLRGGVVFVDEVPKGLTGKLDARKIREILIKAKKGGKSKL
#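 Purified P. pyralis luciferase, 10 nM final, with Km-level 10 uM D-luciferin and 10 uM ATP in 50 mM Tris acetate pH 7.5, 10 mM Mg acetate, 0.01% Tween-20, 0.05% BSA; 6-point qHTS titration about 60 µM downward; luminescence read.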
# ELG1 repair inh = inhibitors of ELG1-dependent DNA repair in HEK293T cells. 2.3% of 330,000 active. Potency, µM (titrated, usually from 46.1 µM), for the others: at the highest dose activity change, negative = inhibition, most hits filed as inhibitors. HEK293T ELG1-luciferase reporter, luminescence, 16 h; DNA damage induced by 5-fluorouridine; also: % is scaled to controls: 0 for no effect and ±100 for the full control effect; nearly all actives have a fitted effect of over 55% in size
#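 5-Fluorouridine DNA damage + compound/DMSO, 2,000 cells/well, 16 h, 37 °C/5% CO2. ONE-Glo, 30 min RT, luminescence. Readout = decrease in reporter signal.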
# NPC1 prom act = activates the NPC1 promoter. Huh7 NPC1 promoter luciferase reporter, 24 h. Potency, µM (doses to about 9.22 µM), inactives show at the highest dose activation, hits mostly activators. 2.4% of 320,000 active. AID 485313; also: % of control where 0% means no effect; nearly all actives have a fitted effect of over 60% in size
#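 NPC1 promoter–luciferase Huh7 cells; 24 h compound; luminescence.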
# The depositor's hits bear a star; u = inconclusive; x = no result given; [ ] = another dose, or the depositor's remark. The list is not random: actives were taken first. Their share in the collection is about 9.3%. Calls follow the shape of the dose curve; as a rule, active = well fitted curve in the direction sought with a large enough effect; inconclusive = small, poorly fitted or top-dose-only effect, or another doubt; inactive = no such curve, though single readings can be large; an effect the other way counts as inactive or inconclusive. Potency is read from the fitted curve at half-maximal effect.
SMILES,SMN2 splice enh,Rab9 promoter act,ELG1 genotoxic,FLuc modulator,ELG1 repair inh,NPC1 prom act
O=C(Nc1cccc(-c2cn3cccnc3n2)c1)c1cccs1,12.9%,-3.0%,1.3%,u,-7.3%,-0.5%
COC(=O)c1ccccc1NC1=C/C(=N\S(=O)(=O)c2cccs2)c2ccccc2C1=O,-107.4%,-32.6%,-25.0%,u,5.17µM*,-6.6%
CN(C)S(=O)(=O)Nc1cccc(-c2cn3c(n2)SCC3)c1,x,-1.2%,-0.1%,-3.8%,-8.7%,-1.0%
CN=c1c([N+](=O)[O-])nn(-c2ccc3c(c2)OCCO3)n1O,-9.6%,u,u,-13.8%,u,20.0%
Cc1nnc(SCC(=O)Nc2ccccc2F)n1-c1ccc(F)cc1,x,-14.5%,1.6%,-1.8%,8.0%,-3.8%
Cc1ccc(S(=O)(=O)N2CCC(C(=O)N3CCC3)CC2)cc1,x,3.16µM*,17.5%,9.53µM*,u,2.24µM*
Cc1cccc(N=Cc2cc(Br)cc(Cl)c2O)c1,-6.2%,-2.3%,-0.7%,u,11.1%,0.3%
COc1cc(-c2cc(C(=O)Nc3nc4ccccc4s3)c3ccccc3n2)cc(OC)c1OC,-20.1%,-2.4%,-6.5%,15.1µM*,5.17µM*,11.7%
C=CCOn1c(C)c(C(C)=O)c2c3no[n+]([O-])c3ccc21,0.2%,-5.3%,-11.7%,-0.4%,u,0.8%
CC(C)[C@H](NC(=O)N1c2ccccc2NC(=O)[C@@H]1C(C)C)C(=O)N[C@H](Cc1ccccc1)C(=O)O,x,-4.2%,6.9%,5.3%,16.9%,2.5%
Cc1cc(C)n(-c2nnc(NC(C)(C)C)nn2)n1,12.6µM*,3.16µM*,u,21.3µM*,u,u
CC(=O)N(C1=C(N)C(=O)c2ccccc2C1=O)C(C)C,-26.5%,-23.4%,-6.7%,-2.6%,23.1µM*,-8.0%
Cc1ccc(SC[C@H](c2ccccc2)N2CCN(C)CCC2=O)cc1,x,2.82µM*,u,15.1µM*,u,u
Cc1cc(C=O)c(C)n1-c1ccc(N2CCCCC2)c([N+](=O)[O-])c1,3.0%,-2.5%,1.9%,1.7%,-3.0%,0.8%
CCOc1ccc(NC(=O)N(C(C)C)C2CCN(C(C)=O)CC2)cc1,x,x,x,-1.3%,x,x
COc1ccc(-c2cc(C(=O)Nc3c(C)n(C)n(-c4ccccc4)c3=O)c3ccccc3n2)cc1,x,-1.0%,-21.1%,15.1µM*,16.4µM*,-8.9%
Cc1ccsc1C(=O)Nc1ccc(OCc2ccccc2)cc1,x,1.12µM*,u,1.51µM*,u,1.58µM*
CCc1nc2sc3c(c2c(=S)[nH]1)CC(C)(C)OC3,x,8.8%,-0.5%,-10.3%,11.2%,15.1%
CCc1ccc(C(=O)COC(=O)c2nn(C)c(=O)c3ccccc23)cc1,0.9%,-3.8%,0.0%,19µM*,3.1%,-2.4%
CCSc1nsc(NC(=O)Nc2ccc(F)cc2F)n1,x,u,6.2%,5.36µM*,u,u
CS(=O)(=O)c1cccc(C(=O)Nc2cccc(S(=O)(=O)N3CCCC3)c2)c1,x,-1.3%,-4.0%,1.4%,-17.9%,-3.0%
CCOc1ncccc1C(=O)N1CCN(S(=O)(=O)c2ccc(Br)cc2Cl)CC1,6.0%,-9.1%,-9.1%,-0.8%,-1.6%,0.0%
Cc1ccc(NC(=O)c2ccccc2NC(=O)c2cccs2)cc1,x,4.2%,3.6%,u,u,-8.5%
CCOc1ccc(-c2nnc(-c3ccco3)o2)cc1OCC,-15.3%,u,u,u,u,29.7%
COC(=O)c1sccc1-c1ccc(C(N)=O)o1,5.6%,-12.8%,0.7%,-3.4%,-18.4%,0.0%
SMILES,SMN2 splice enh,Rab9 promoter act,ELG1 genotoxic,FLuc modulator,ELG1 repair inh,NPC1 prom act
Cc1cc2c(=O)oc(-c3ccccc3Br)nc2s1,x,-3.2%,2.4%,7.57µM*,3.4%,0.5%
O=C(O)c1ccc2cccc(O)c2n1,x,-6.2%,-0.3%,-10.6%,-9.3%,2.4%
O=C(Nc1cccc2ccccc12)c1ccccc1,-2.0%[9.22 µM],3.55µM*,u,13.5µM*,u,u
c1nnc(NC2=NCCCCC2)s1,13.6%,2.6%,18.9%,-14.8%,0.0%,9.7%
Clc1ccc(COn2c(-c3ccc(Cl)cc3)nc3ccccc32)cc1,-24.4%,4.2%,-1.9%,u,16.3%,-3.6%
O=C(CNc1ccccc1C(=O)O)c1ccccc1,x,u,9.7%,19µM*,u,2.6%
Cc1cccc(NC(=O)CSc2nccn2-c2cccc(Cl)c2)c1C,x,x,x,-13.7%,x,x
COc1ccc2c(c1OC)C(=O)N(c1ccccn1)C2,11.2µM*,2.24µM*,9.2µM*,10.7µM*,u,3.16µM*
Clc1ccc(-c2noc(CCCc3ccccc3)n2)cc1,4.7%,8.0%,u,26.9µM*,5.0%,5.8%
O=C(NCCCn1ccnc1)c1cc(Cl)cc(Cl)c1,x,0.0%[1.84 µM],0.0%,-1.3%,-3.2%,-4.8%
COc1ccc(-n2ccnc2CN2CCCC(CO)(Cc3cccc(OC)c3)C2)cc1 (configuration not stated),x,1.5%,-8.7%,23.9µM*,-21.3%,-2.8%
NC(=O)C1CCN(c2nc(-c3cccc(N)c3)cs2)CC1,x,1.8%,u,u,u,3.1%
O=C(N/N=C/c1ccoc1)c1ccccc1O,x,-2.2%,u,10.7µM*,18.0%,1.8%
O=c1c2ccccc2nc2ccc(NCc3cccs3)nn12,15.8µM*,1.58µM*,-20.1%,8.49µM*,u,3.55µM*
COc1cc(NC(=O)C(C)C)ccc1NC(=O)c1cc2ccccc2o1,x,3.16µM*,u,7.57µM*,u,2.24µM*
O=C(c1cnn2c(C(F)(F)F)cc(-c3ccco3)nc12)N1CCCCCC1,1.9%,2.4%,-0.2%,11.0%,0.4%,-3.0%
COc1ccc(-c2nsc(NC(=O)c3oc4ccccc4c3C)n2)cc1,28.7%,x,x,u,x,x
CCN(Cc1ccccc1)C(=O)COc1ccccc1,x,-1.7%,1.0%,1.1%,-0.9%,-2.5%
CCN(C(=O)CCc1nc(-c2ccc(OC)cc2)no1)c1cc(OC)ccc1OC,-58.9%,-9.4%,-10.8%,-5.9%,16.4µM*,1.2%
c1ccc(OCCSc2nc3ccccc3o2)cc1,-9.5%,20.6%,14.3%,21.3µM*,u,19.0%
Cc1nonc1CN(C)C(=O)CC1C(=O)NCCN1Cc1cccc(C(F)(F)F)c1 (configuration not stated),x,-5.0%,0.9%,1.6%,-5.0%,-0.5%
Cc1cccc(NC(=O)c2sc3nc(-c4ccccc4)cn3c2C)n1,-53.3%,0.6%,-5.8%,u,18.4µM*,16.2%
COc1cccc(/C(C)=N/N=C(\C)c2cccc(OC)c2)c1,x,3.16µM*,u,6.75µM*,u,u
COc1ccc(CNc2ccc([N+](=O)[O-])cn2)cc1,x,3.98µM*,u,10.7µM*,u,3.16µM*
CC1(c2ccc([N+](=O)[O-])cc2)Nc2ccccc2S1 (configuration not stated),x,u,u,21.3µM*,u,u
Cc1nnc(-c2ccccc2)o1,x,0.6%,2.7%,-0.1%,6.8%,-0.1%

# High-throughput results (PubChem)
